Experimental data taken from PubChem BioAssay.
Active and inactive are the calls of the source. Unless noted, how the calls were made is not given here.

Tests used:
[1] = test system: Wnt5a (protein binding on small-molecule microarray); experiment: small molecules binding Wnt5a protein – biophysical, small-molecule microarray, 635/667 nm fluorescence, primary screen (AID 1142); conditions: 635 nm fluorescence, higher = more signal;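 further: fluorescence read at 667 nm with signal to noise per printed feature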
[2] = ATP-based viability of Huh7 replicon cells – cell-based, CellTiter-Glo luminescence, basal, 48 h, cytotoxicity control for HCV replication inhibitor project, primary screen (AID 1143); conditions: higher = more signal, called active from +8 up or from −8 down;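 further: Huh7 hepatoma cells carrying a hepatitis C replication reporter with no stimulus; test concentration not given here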
[3] = Pseudomonas biofilm growth suppression – PAO1 strain, BacTiter-Glo luminescence, LB-PBS, primary screen (AID 1144); conditions: P. aeruginosa PAO1 biofilm, 12 h, higher = more signal
[4] = basal CRE-LacZ reporter activity in PC12 – cell-based, unstimulated, primary screen (AID 1145); conditions: no forskolin, luminescence, 4.5 h, higher = more signal, called active from +8 up or from −8 down
[5] = forskolin-driven CRE-LacZ activity in PC12 – cell-based, CRE-LacZ reporter, forskolin-stimulated, primary screen (AID 1146); conditions: luminescence, 4.5 h, higher = more signal, called active from +8 up or from −8 down;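 further: PC12 cells with 6xCRE LacZ reporter stimulated by forskolin 10 µM; beta-galactosidase reporter signal reflecting CREB driven transcription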
[6] = target: Streptavidin (Streptomyces avidinii) (UniProt P22629); experiment: compounds binding control protein streptavidin – biophysical, small-molecule microarray, 635/667 nm fluorescence, artefact control for SMM compound annotation, primary screen (AID 1147); conditions: higher = more signal;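 further: signal reflects streptavidin binding to arrayed compounds as a control protein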
Sequence of Streptavidin (Streptomyces avidinii) (P22629 whole entry, looked up): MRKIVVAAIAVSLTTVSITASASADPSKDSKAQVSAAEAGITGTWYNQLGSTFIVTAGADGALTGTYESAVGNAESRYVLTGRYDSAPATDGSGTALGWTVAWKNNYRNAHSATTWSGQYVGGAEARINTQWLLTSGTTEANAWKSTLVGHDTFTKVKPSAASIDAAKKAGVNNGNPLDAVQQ

[7] = probe aInhba binding on compound microarray – biochemical, small-molecule microarray, 635/667 nm fluorescence, primary screen (AID 1148); conditions: higher = more signal;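 further: score merges 667nm spot fluorescence with signal-to-noise for antibody binding to printed compounds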
Torsin-1A (Homo sapiens) [8] = target: Torsin-1A (Homo sapiens) (UniProt O14656); experiment: TOR1A wild-type binding on microarray – cell lysate, small-molecule microarray, lysate, 635/667 nm, primary screen (AID 1149); conditions: COS7 hTOR1A-WT lysate, 635 nm fluorescence, higher = more signal
Sequence of Torsin-1A (Homo sapiens) (O14656 whole entry, looked up): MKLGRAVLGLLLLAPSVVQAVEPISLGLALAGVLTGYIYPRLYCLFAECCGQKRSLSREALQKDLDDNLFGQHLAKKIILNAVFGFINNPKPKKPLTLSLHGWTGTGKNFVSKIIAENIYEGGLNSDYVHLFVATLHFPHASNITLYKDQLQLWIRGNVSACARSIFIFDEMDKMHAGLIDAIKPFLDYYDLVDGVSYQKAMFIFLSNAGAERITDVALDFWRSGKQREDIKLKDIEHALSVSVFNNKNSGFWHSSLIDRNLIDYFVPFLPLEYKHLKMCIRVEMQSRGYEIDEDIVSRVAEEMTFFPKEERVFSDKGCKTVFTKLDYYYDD

Torsin-1A (Homo sapiens) [9] = target: Torsin-1A (Homo sapiens) (UniProt O14656); experiment: torsin A mutant lysate binding on microarrays – cell lysate, small-molecule microarray, COS7 lysate, 635/667 nm fluorescence, primary screen (AID 1150); conditions: COS7 hTOR1A mutant lysate, 635 nm fluorescence, higher = more signal;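 further: score pools 667 nm emission and signal to noise measuring lysate protein binding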
[10] = test system: Sonic hedgehog protein (Shh); experiment: Sonic hedgehog microarray binding compounds – biochemical, small-molecule microarray, 635/667 nm fluorescence, primary screen (AID 1151); conditions: 635 nm fluorescence, higher = more signal;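 further: Shh protein binding to compounds spotted on small-molecule microarray slides; score combines spot fluorescence intensity with signal-to-noise across triplicate slides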
[11] = optical density shifts of acrAB sulA E. coli – strain DRC41, OD650, 48 h, E. coli filamentation inducer project, primary screen (AID 1152); conditions: higher = more signal, called active from +8 up or from −8 down;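 further: E. coli MC1000 strain DRC41 lacking acrAB efflux pump and sulA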
[12] = probe aLefty1 binding on compound microarray – biochemical, small-molecule microarray, 635/667 nm fluorescence, primary screen (AID 1153); conditions: higher = more signal;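 further: score merges spot fluorescence with signal-to-noise ratio from the scanned slide images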
[13] = plasmodial surface anion channel blockers, osmotic lysis – cell-based, P. falciparum Indochina, OD700, 1 h, primary screen (AID 1154); conditions: P. falciparum Indochina infected RBC osmotic lysis, higher = more signal, called active from +8 up or from −8 down
[14] = plasmodial surface anion channel blockers, osmotic lysis – cell-based, P. falciparum Indochina, OD700, 2 h, primary screen (AID 1155);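 further: lysis reports solute entry through the parasite surface anion channel PSAC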; conditions: P. falciparum Indochina infected erythrocytes, higher = more signal, called active from +8 up or from −8 down
[15] = changes in parasitized red cell lysis, either direction – P. falciparum Indochina, OD700, 3 h, PSAC antagonist project, primary screen (AID 1156); conditions: P. falciparum-infected erythrocytes, osmotic lysis, higher = more signal, called active from +8 up or from −8 down
[16] = plasmodial surface anion channel blockers, osmotic lysis – cell-based, P. falciparum Indochina, OD700, 18 h, primary screen (AID 1157); conditions: P. falciparum Indochina infected erythrocytes, osmotic lysis OD700, 18 h; higher = more signal, called active from +8 up or from −8 down
[17] = S6 kinase pathway phospho-S6 level changes – cell-based, A549, cytoblot, luminescence, serum-stimulated, primary screen (AID 1158); conditions: 5 h, higher = more signal;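 further: serum-stimulated A549 lung adenocarcinoma cells; signal is phosphorylated S6 detected by cytoblot immunostaining with HRP secondary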
[18] = target: NADPH oxidase 2 (Homo sapiens) (UniProt P04839); experiment: compounds shifting NOX2 Amplex Red fluorescence – cell-based, HEK293-NOX2, PMA-stimulated, NOX inhibitor project, primary screen (AID 1159); conditions: 45 min, higher = more signal, called active from +8 up or from −8 down; further: test concentration not given here
Sequence of NADPH oxidase 2 (Homo sapiens) (P04839 whole entry, looked up): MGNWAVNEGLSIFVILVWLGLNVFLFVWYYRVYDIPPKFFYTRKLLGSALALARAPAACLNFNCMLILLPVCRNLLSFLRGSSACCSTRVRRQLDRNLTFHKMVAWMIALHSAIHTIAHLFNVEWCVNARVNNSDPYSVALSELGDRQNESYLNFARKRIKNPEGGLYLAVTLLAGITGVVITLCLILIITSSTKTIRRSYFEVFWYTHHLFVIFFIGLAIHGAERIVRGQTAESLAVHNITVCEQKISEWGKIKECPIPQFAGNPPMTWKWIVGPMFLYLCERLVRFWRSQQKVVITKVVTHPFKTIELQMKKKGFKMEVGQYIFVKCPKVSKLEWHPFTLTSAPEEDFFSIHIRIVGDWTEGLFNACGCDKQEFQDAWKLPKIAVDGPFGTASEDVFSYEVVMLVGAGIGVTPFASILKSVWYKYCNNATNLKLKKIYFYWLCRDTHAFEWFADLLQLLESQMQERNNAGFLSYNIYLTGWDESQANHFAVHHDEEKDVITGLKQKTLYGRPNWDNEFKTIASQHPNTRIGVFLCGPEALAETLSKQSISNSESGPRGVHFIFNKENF

[19] = target: NADPH oxidase 4 (Homo sapiens) (UniProt Q9NPH5); experiment: compounds shifting NOX4 Amplex Red fluorescence – cell-based, HEK293-NOX4, tetracycline-induced, NOX inhibitor project, primary screen (AID 1160); conditions: HEK293-NOX4, Amplex Red H2O2 fluorescence, 45 min; higher = more signal, called active from +8 up or from −8 down
Sequence of NADPH oxidase 4 (Homo sapiens) (Q9NPH5 whole entry, looked up): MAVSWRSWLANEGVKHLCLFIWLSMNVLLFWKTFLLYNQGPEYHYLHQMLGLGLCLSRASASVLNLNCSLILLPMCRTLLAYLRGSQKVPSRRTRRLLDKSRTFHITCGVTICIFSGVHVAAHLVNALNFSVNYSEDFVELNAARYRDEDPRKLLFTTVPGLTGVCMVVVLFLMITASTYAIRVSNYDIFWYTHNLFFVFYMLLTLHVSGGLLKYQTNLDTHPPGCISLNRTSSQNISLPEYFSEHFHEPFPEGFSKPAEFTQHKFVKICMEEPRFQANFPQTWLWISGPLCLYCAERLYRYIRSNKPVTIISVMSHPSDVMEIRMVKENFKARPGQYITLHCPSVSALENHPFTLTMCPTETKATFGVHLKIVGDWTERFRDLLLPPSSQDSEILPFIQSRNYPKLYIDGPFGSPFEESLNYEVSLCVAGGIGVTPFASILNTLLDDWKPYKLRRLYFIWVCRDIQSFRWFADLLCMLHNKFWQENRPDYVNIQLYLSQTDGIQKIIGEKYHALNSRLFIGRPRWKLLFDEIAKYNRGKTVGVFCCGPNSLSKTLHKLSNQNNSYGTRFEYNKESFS

[20] = target: NADPH oxidase 5 (Homo sapiens) (UniProt Q96PH1); experiment: compounds shifting NOX5 Amplex Red fluorescence – cell-based, HEK293-NOX5, NOX inhibitor project, primary screen (AID 1161); conditions: HEK293-NOX5, ionomycin, 45 min, higher = more signal
Sequence of NADPH oxidase 5 (Homo sapiens) (Q96PH1 whole entry, looked up): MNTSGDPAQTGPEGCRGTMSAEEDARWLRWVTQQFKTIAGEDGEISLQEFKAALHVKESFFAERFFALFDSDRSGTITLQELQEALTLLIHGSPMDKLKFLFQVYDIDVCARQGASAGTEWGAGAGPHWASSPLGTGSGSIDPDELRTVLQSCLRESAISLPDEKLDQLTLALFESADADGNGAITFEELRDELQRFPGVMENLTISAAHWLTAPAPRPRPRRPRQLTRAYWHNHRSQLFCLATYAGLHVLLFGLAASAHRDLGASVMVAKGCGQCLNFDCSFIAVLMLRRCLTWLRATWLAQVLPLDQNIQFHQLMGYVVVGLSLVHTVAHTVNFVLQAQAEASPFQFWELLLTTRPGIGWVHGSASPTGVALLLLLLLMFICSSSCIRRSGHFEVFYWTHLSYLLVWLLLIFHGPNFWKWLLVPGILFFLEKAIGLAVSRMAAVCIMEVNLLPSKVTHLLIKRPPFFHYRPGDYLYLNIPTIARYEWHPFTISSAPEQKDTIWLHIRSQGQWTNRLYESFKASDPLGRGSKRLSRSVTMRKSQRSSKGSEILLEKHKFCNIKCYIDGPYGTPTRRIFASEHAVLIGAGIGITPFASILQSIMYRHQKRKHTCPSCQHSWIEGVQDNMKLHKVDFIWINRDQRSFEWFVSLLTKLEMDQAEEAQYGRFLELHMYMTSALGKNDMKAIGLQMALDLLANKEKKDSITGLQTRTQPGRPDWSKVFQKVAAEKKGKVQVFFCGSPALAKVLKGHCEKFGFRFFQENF

SMILES | composite z-score [1] | z-score [2] | z-score [3] | z-score [4] | z-score [5] | composite z-score [6] | composite z-score [7] | composite z-score (Torsin-1A (Homo sapiens) [8]) | composite z-score (Torsin-1A (Homo sapiens) [9]) | composite z-score [10] | z-score [11] | composite z-score [12] | z-score [13] | z-score [14] | z-score [15] | z-score [16] | z-score [17] | z-score [18] | z-score [19] | z-score [20]
CCCCCCc1nc(-c2ccc(-c3ccc(Cl)c(Cl)c3)o2)cc2c1[Si](C(C)C)(C(C)C)O[C@H]2c1ccccc1 | -0.355 | -0.731 (inactive) | -0.206 (inactive) | -0.113 (inactive) | 0.497 (inactive) | -0.711 | -0.0719 | -0.512 | 0.978 | -0.434 | 0.321 (inactive) | -0.598 | 0.439 (inactive) | 0.0435 (inactive) | 1.47 (inactive) | 0.333 (inactive) | 0.205 | -1.24 (inactive) | -1.44 (inactive) | -1.49
CCOC(=O)C[C@H]1[C@H](OC(=O)c2ccc(-c3ccccc3)cc2)[C@@H](NC(=O)c2ccccc2)c2cc(OCCCO)ccc2N1C(=O)c1ccc2ccccc2n1 | 0.278 | 0.775 (inactive) | 0.577 (inactive) | -0.882 (inactive) | -0.127 (inactive) | 0.255 | 0.368 | 0.181 | 0.757 | -0.0315 | -0.734 (inactive) | 0.119 | 2.19 (inactive) | -0.0981 (inactive) | -0.735 (inactive) | -0.11 (inactive) | -0.488 | 0.0548 (inactive) | 1.41 (inactive) | 1.81
COC(=O)C(CC#Cc1ccc2c(c1)[C@]1(C(=O)N2)[C@H](c2ccccc2OCCO)N2[C@H](c3ccccc3)[C@H](c3ccccc3)OC(=O)[C@H]2[C@@H]1C(N)=O)C(=O)OC | 0.136 | -5.98 (inactive) | 0.502 (inactive) | -0.0515 (inactive) | 1.02 (inactive) | 1.5 | 1.26 | 0.412 | 0.434 | 0.111 | 0.793 (inactive) | 1.81 | 7.57 (inactive) | 2.02 (inactive) | 1.44 (inactive) | 1.2 (inactive) | -0.0528 | 2.12 (inactive) | 0.696 (inactive) | 1.51
CCCC=C(CCC)[C@@H](NC(=O)OCC(C)C)c1ccccc1 | 1.33 | -3.28 (inactive) | 0.173 (inactive) | 0.766 (inactive) | 1.43 (inactive) | 0.576 | 0.613 | 0.0387 | -0.0475 | 0.661 | -1.93 (inactive) | 2.47 | -0.725 (inactive) | -0.732 (inactive) | 0.455 (inactive) | -1.61 (inactive) | 1.44 | -4.11 (inactive) | -3.58 (inactive) | -2.7
NC(=O)[C@@]1(Cc2ccccc2)N=C(c2ccc(OCCCO)cc2)O[C@H]1c1ccccc1 | 0.677 | -1.51 (inactive) | -0.657 (inactive) | 1.37 (inactive) | -0.382 (inactive) | 0.924 | 0.196 | 1.07 | 0.601 | -0.558 | 1.53 (inactive) | 0.232 | 16.3 (active) | 2.07 (inactive) | 0.59 (inactive) | 0.639 (inactive) | 0.151 | -0.281 (inactive) | 0.211 (inactive) | 0.495
CCOC(=O)C1=CC[C@@H](c2ccccc2)N(S(=O)(=O)c2ccc(C)cc2)[C@H]1c1ccc(CC)cc1 | 0.074 | -3.08 (inactive) | 1.17 (inactive) | 0.136 (inactive) | 0.0268 (inactive) | 1.13 | 0.0018 | 0.567 | 0.359 | -0.737 | -0.688 (inactive) | 0.166 | 0.874 (inactive) | 0.991 (inactive) | -0.862 (inactive) | 0.361 (inactive) | -0.253 | 0.711 (inactive) | 0.029 (inactive) | 0.46
O=C1OCCC=C[C@H]2OC34C=CCN(CCN5CCOCC5)C(=O)[C@H]3N(CCCCCO)C(=O)[C@@H]4C12 (stereo not given in full) | -0.135 | 0.201 (inactive) | -0.199 (inactive) | 1.14 (inactive) | 0.25 (inactive) | 1.38 | -0.253 | 1.14 | 1.52 | 0.139 | 0.725 (inactive) | -0.103 | 2.61 (inactive) | 0.535 (inactive) | 2.32 (inactive) | 0.305 (inactive) | -0.0483 | 0.855 (inactive) | 0.393 (inactive) | 1.85
CC(C)NC(=O)[C@@]1(Cc2ccccc2I)c2ccccc2C(=O)N(Cc2ccccc2Cl)[C@H]1c1ccc(CO)cc1 | 0.361 | -2.21 (inactive) | 0.5 (inactive) | -0.464 (inactive) | -0.0764 (inactive) | 0.746 | -0.0557 | 0.214 | 0.891 | 1 | -0.522 (inactive) | 0.223 | 10.7 (active) | 1.77 (inactive) | 0.614 (inactive) | 1.06 (inactive) | 0.026 | 0.284 (inactive) | 0.904 (inactive) | 0.774
